Activity calls are given as the source filed them.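 How the source made its calls, unless noted: active means compounds that lower survival of HCT116 colon cancer cells in the luminescence readout, no numeric limit stated; inactive means the rest.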

Assay [1] is described as follows: Wnt pathway potentiators raising nuclear beta-catenin – imaging, WNT3A-conditioned medium, mouse C2C12, NPC library, primary screen (AID 1117326; in the data active means nuclear beta-catenin stimulation mostly above about 4.2%, no sharp cut-off; inactive means mostly below about 10%; further: reference of the scale not given here). The following applies: stronger effect = higher value.
A short description of assay [2]: stimulators of insulin release from INS-1E, primary screen, cell-based, 5 mM glucose, NPC library (AID 1117329;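 active means compound raises insulin release from rat beta cells at 5 mM glucose, no numeric limit stated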; further: reference of the scale not given here). The following applies: rat INS-1E insulin secretion, at 10 µM, stronger effect = higher value.
Assay [3] is described as follows: growth inhibition of GSK3B-pretreated HCT116 cells – cell-based, CellTiter-Glo, 0.2 to 20 µM (AID 1117336;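 active means compounds lowering colon cancer cell viability after pretreatment blocking the GSK3B kinase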). The following applies: HCT116 viability after GSK3B inhibitor, at 20 µM, stronger effect = higher value. In general terms: In ATP-based viability assays light output follows the ATP content of the culture.
Assay [4] can be described thus: inhibition of endothelial tube formation, primary screen, imaging, VEGF stimulated, CD31 staining, tube area, NPC library (AID 1117340;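 active means compound that reduces growth-factor-driven endothelial tube area in a mixed cell culture, no cutoff stated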). The following applies: VEGF-stimulated ADSC/ECFC co-culture, at 10 µM, stronger effect = higher value.
The nature of assay [5]: GLP1 release stimulators, primary, NCI-H716, NPC library (AID 1117341;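 active means compound raises GLP1 secretion from the human gut endocrine cells, with no numeric limit stated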; further: reference of the scale not given here). The following applies: NCI-H716 cells, at 10 µM, stronger effect = higher value.
A short description of assay [6]: HCT116 colon cancer cell growth inhibition, primary screen, CellTiter-Glo luminescence, NPC library (AID 1117342). The following applies: at 20 µM (top of the series).
A short description of assay [7]: reduced SW480 viability measured with CellTiter-Glo, NPC library, primary (AID 1117343;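 active means compounds that lower viability of the colon cancer cells in the luminescence readout, with no numeric limit stated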). The following applies: CellTiter-Glo luminescence; at 20 µM (top of the series).
A short description of assay [8]: NPC library primary testing for decreased DLD-1 cell viability via CellTiter-Glo (AID 1117346;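 active means compounds that lower survival of DLD-1 colon cancer cells in the luminescence readout, no cutoff given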). The following applies: DLD-1 viability, CellTiter-Glo luminescence; at 20 µM (top of the series).

As for `COc1cc(C(=S)N2CCOCC2)cc(OC)c1OC`, the nuclear beta-catenin stimulation in assay [1] (at 10 µM) was -0.6% (inactive); in assay [1] (stimulation, at 2 µM), 2%. In addition, the insulin secretion stimulation in assay [2] was 1.5% (inactive). Also, in assay [3], the viability decrease is -0.85% (inactive). In assay [4], the tube area decrease is -15.3% (inactive). Moreover, the GLP1 secretion stimulation in assay [5] is -0.3% (inactive). For the same compound, the inhibition of viability in assay [6] is -1.2% (inactive). Moreover, the viability decrease (inhibition) is 9.6% (inactive) in assay [7] and 1.7% (inactive) in assay [8].

In the case of `CO/N=C(/C(=O)N[C@@H]1C(=O)N2C(C(=O)[O-])=C(C[n+]3ccn4ncccc43)CS[C@H]12)c1nsc(N)n1`, the nuclear beta-catenin stimulation in assay [1] (at 10 µM) was 2% (inactive); in assay [1] (stimulation, at 2 µM), -1%. For the same compound, the insulin secretion stimulation in assay [2] is 3.45% (inactive). Besides, the viability decrease in assay [3] was 16.4% (inactive). The tube area decrease in assay [4] was -10.7% (inactive). Besides, the GLP1 secretion stimulation in assay [5] is -1.2% (inactive). Further, in assay [6], the inhibition of viability is -21.9% (inactive). The viability decrease (inhibition) in assay [7] is -3.8% (inactive); in assay [8], -6.6% (inactive).

In the case of `Cc1ccccc1C(=O)Nc1ccc(C(=O)N2CCCC(N(C)C)c3ccccc32)cc1` (stereo not given), the nuclear beta-catenin stimulation is 58.3% (active) in assay [1] (at 10 µM) and 30% in assay [1] (stimulation, at 2 µM). Also, the insulin secretion stimulation in assay [2] is 2.4% (inactive). The viability decrease in assay [3] is 18.9% (inactive). Besides, the tube area decrease in assay [4] is 59.2% (active). In addition, the GLP1 secretion stimulation in assay [5] is 2.1% (inactive). In assay [6], the inhibition of viability was 80.2% (active). In addition, the viability decrease (inhibition) in assay [7] was 80.2% (active); in assay [8], 59% (active).

As to `O=C1CC(c2ccc(Cl)cc2)CC(=O)N1`, the nuclear beta-catenin stimulation in assay [1] (at 10 µM) is -1.1% (inactive); in assay [1] (stimulation, at 2 µM) it was -2.3%. Besides, the insulin secretion stimulation in assay [2] is 1.8% (inactive). Besides, in assay [3], the viability decrease is 2.1% (inactive). Also, the tube area decrease in assay [4] was -4.2% (active). The GLP1 secretion stimulation in assay [5] was 3.8% (inactive). Also, in assay [6], the inhibition of viability was 20.4% (inactive). In addition, the viability decrease (inhibition) in assay [7] is -4.9% (inactive); in assay [8] it was 6.7% (inactive).

Regarding `N[C@H](C(=O)O)c1ccc(O)cc1`, the nuclear beta-catenin stimulation in assay [1] (at 10 µM) is 2.5% (inactive); in assay [1] (stimulation, at 2 µM), 3.1%. Besides, the insulin secretion stimulation in assay [2] was 5.2% (inactive). Besides, the viability decrease in assay [3] was -0.7% (inactive). The tube area decrease in assay [4] was -7.9% (inactive). Also, the GLP1 secretion stimulation in assay [5] was -2.9% (inactive). For the same compound, the inhibition of viability in assay [6] was 6% (inactive). The viability decrease (inhibition) was 13.1% (inactive) in assay [7] and -2.7% (inactive) in assay [8].

Turning to `Oc1cn2c(n1)Nc1ccc(Cl)c(Cl)c1C2`, the nuclear beta-catenin stimulation in assay [1] (at 10 µM) is 0.1% (inactive); in assay [1] (stimulation, at 2 µM), 2.5%. Further, in assay [2], the insulin secretion stimulation was 0.6% (inactive). In addition, in assay [3], the viability decrease is -54.9% (inactive). In addition, in assay [4], the tube area decrease was 40.1% (active). Moreover, the GLP1 secretion stimulation in assay [5] was 4.1% (inactive). Besides, the inhibition of viability in assay [6] was -2.2% (inactive). Besides, the viability decrease (inhibition) in assay [7] was -21.9% (inactive); in assay [8], -16.9% (inactive).

For `O=C(NN1CCCC1)NS(=O)(=O)c1ccc(Cl)cc1`, the nuclear beta-catenin stimulation in assay [1] (at 10 µM) was -0.5% (inactive); in assay [1] (stimulation, at 2 µM), -0.1%. In addition, the insulin secretion stimulation in assay [2] is 33.9% (active). In addition, the viability decrease in assay [3] is -3.1% (inactive). In addition, the tube area decrease in assay [4] was 7% (inactive). In addition, the GLP1 secretion stimulation in assay [5] was -1.1% (inactive). Also, the inhibition of viability in assay [6] is 14.2% (inactive). The viability decrease (inhibition) in assay [7] was 0% (inactive); in assay [8], -2.8% (inactive).

For the compound `C=CCNCCCCCC[N+](C)(C)C`, the nuclear beta-catenin stimulation in assay [1] (at 10 µM) is -1.4% (inactive); in assay [1] (stimulation, at 2 µM), 0.4%. The insulin secretion stimulation in assay [2] was -0.9% (inactive). The viability decrease in assay [3] is -5.7% (inactive). For the same compound, the tube area decrease in assay [4] is -1.9% (inactive). For the same compound, the GLP1 secretion stimulation in assay [5] is -0.6% (inactive). Further, the inhibition of viability in assay [6] was -3.1% (inactive). In addition, the viability decrease (inhibition) in assay [7] and in assay [8] was -2.3% (inactive) in each case.

With `COC(=O)/C=C\C(=O)OC`, the nuclear beta-catenin stimulation in assay [1] (at 10 µM) is 3.8% (inactive); in assay [1] (stimulation, at 2 µM) it was 9%. The insulin secretion stimulation in assay [2] was 2.95% (inactive). In addition, the viability decrease in assay [3] is 8.3% (inactive). The tube area decrease in assay [4] is 10.6% (inactive). Also, the GLP1 secretion stimulation in assay [5] is -1.8% (inactive). In addition, in assay [6], the inhibition of viability was -5.7% (inactive). Further, the viability decrease (inhibition) is 5.9% (inactive) in assay [7] and -5.6% (inactive) in assay [8].

On to `Cc1c(C)c2c(c(C)c1OC(=O)c1cccnc1)CC[C@@](C)(CCC[C@H](C)CCC[C@H](C)CCCC(C)C)O2`, for which the nuclear beta-catenin stimulation in assay [1] (at 10 µM) was -0.1% (inactive); in assay [1] (stimulation, at 2 µM) it was -0.2%. The insulin secretion stimulation in assay [2] is -0.2% (inactive). In addition, in assay [3], the viability decrease is 13.1% (inactive). In addition, the tube area decrease in assay [4] is -9.8% (inactive). For the same compound, in assay [5], the GLP1 secretion stimulation was 5.5% (inactive). The inhibition of viability in assay [6] is -2.9% (inactive). Also, the viability decrease (inhibition) in assay [7] is -20.2% (inactive); in assay [8], -13.8% (inactive).

Turning to `CC(=O)Nc1ccc(S(=O)(=O)Nc2cc(C)on2)cc1`, the nuclear beta-catenin stimulation is 1.7% (inactive) in assay [1] (at 10 µM) and 0.3% in assay [1] (stimulation, at 2 µM). Further, in assay [2], the insulin secretion stimulation is 0.5% (inactive). Further, in assay [3], the viability decrease is -7% (inactive). In assay [4], the tube area decrease is -15.5% (inactive). The GLP1 secretion stimulation in assay [5] is 0.1% (inactive). Moreover, in assay [6], the inhibition of viability is 0.8% (inactive). Further, the results for the viability decrease (inhibition) in assay [7] and in assay [8] were -14.4% (inactive) and 2% (inactive), respectively.

With `COc1cc(C(=O)OC(COCCC(C)C)CN2CCOCC2)cc(OC)c1OC` (stereo not given), the nuclear beta-catenin stimulation in assay [1] (at 10 µM) is 0.4% (inactive); in assay [1] (stimulation, at 2 µM), 2.6%. In addition, the insulin secretion stimulation in assay [2] is 1.9% (inactive). The viability decrease in assay [3] is -9.2% (inactive). In addition, the tube area decrease in assay [4] was 0.7% (inactive). Besides, the GLP1 secretion stimulation in assay [5] is 13.1% (inactive). The inhibition of viability in assay [6] was 18.4% (inactive). Further, the viability decrease (inhibition) in assay [7] is 39.2% (inactive); in assay [8], 2.2% (inactive).

Take `C#Cc1ccc(-c2ccccc2F)cc1`: the nuclear beta-catenin stimulation in assay [1] (at 10 µM) is -1.3% (inactive); in assay [1] (stimulation, at 2 µM) it was -2.1%. Besides, the insulin secretion stimulation in assay [2] was 0.3% (inactive). The viability decrease in assay [3] is -3.5% (inactive). The tube area decrease in assay [4] was 7.2% (inactive). Further, the GLP1 secretion stimulation in assay [5] is -0.7% (inactive). Also, the inhibition of viability in assay [6] is 0.6% (inactive). Moreover, the viability decrease (inhibition) in assay [7] is -12.8% (inactive); in assay [8] it was 18.8% (inactive).

Regarding `Cc1onc(-c2ccccc2)c1C(=O)Cl`, the nuclear beta-catenin stimulation in assay [1] (at 10 µM) was 0% (inactive); in assay [1] (stimulation, at 2 µM) it was -1.4%. Besides, the insulin secretion stimulation in assay [2] was 2.75% (inactive). Also, the viability decrease in assay [3] was 0.5% (inactive). Besides, the tube area decrease in assay [4] is -12.1% (inactive). The GLP1 secretion stimulation in assay [5] is 1.7% (inactive). For the same compound, the inhibition of viability in assay [6] is 1.8% (inactive). Besides, the figures for the viability decrease (inhibition) in assay [7] and in assay [8] were -5.7% (inactive) and -12.5% (inactive), respectively.

For `C/C(=C(/OCCOc1ccc(Cl)cc1)c1ccc(Cl)cc1Cl)n1ccnc1`, the nuclear beta-catenin stimulation in assay [1] (at 10 µM) is 3.9% (inactive); in assay [1] (stimulation, at 2 µM), 1.3%. The insulin secretion stimulation in assay [2] is -0.7% (inactive). For the same compound, the viability decrease in assay [3] was 102% (active). Also, the tube area decrease in assay [4] is 109% (active). In assay [5], the GLP1 secretion stimulation was 4.1% (inactive). Besides, in assay [6], the inhibition of viability was 102% (active). The viability decrease (inhibition) in assay [7] is 143% (active); in assay [8], 105% (active).
